Compound activity deposited in PubChem BioAssay by several laboratories.
MITF TRPM1 inh = MITF TRPM1 promoter inhibition in SK-MEL-5 cells; SK-MEL-5 TRPM1 promoter luciferase, 24 h; AID 488899; hit rate 0.83% among 330,000; inhibition, % at 12.5 µM;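 active = mean inhibition across replicates of 60% or more, whatever share of single replicates reaches that level; inconclusive = some that reach 60%, reason not given; inactive = mean inhibition across replicates below 60%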
ABHD5-PLIN5 inh = ABHD5-PLIN5 protein interaction inhibition | AID 602281 | inhibition, % at 4 µM | Split G. princeps luciferase complementation, luminescence, 4 h | hit rate 0.78% among 360,000 | Q00G26+Q8WTS1;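 active = inhibition above the mean inhibition across every tested compound plus 3 SD, cut at about 22% in these data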
Target sequence (Q00G26 whole entry, looked up): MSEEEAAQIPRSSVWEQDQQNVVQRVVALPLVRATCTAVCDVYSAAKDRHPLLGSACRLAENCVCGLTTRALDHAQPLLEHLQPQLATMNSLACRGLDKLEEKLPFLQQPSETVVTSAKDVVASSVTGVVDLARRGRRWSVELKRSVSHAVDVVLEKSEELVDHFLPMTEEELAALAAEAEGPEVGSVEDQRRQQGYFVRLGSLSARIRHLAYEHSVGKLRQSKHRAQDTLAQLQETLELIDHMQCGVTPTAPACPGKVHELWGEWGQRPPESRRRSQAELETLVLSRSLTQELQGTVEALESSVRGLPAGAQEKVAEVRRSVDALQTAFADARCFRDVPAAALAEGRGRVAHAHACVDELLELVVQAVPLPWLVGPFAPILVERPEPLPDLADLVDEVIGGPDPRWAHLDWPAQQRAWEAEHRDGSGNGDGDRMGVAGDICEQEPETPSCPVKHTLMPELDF
Target sequence (Q8WTS1 whole entry, looked up): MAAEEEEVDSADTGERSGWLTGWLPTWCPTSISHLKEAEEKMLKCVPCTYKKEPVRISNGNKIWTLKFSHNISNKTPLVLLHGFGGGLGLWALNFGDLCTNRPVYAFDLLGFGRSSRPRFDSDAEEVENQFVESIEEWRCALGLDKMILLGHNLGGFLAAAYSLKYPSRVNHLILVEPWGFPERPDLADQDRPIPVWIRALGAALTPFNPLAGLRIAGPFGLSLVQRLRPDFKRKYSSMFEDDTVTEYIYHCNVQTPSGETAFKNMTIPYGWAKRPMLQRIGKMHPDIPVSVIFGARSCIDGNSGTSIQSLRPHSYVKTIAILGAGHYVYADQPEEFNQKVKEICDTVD
CF NFkB inh = inhibitors of cystic fibrosis induced NF-kB. KKLEB NF-kB-GFP reporter, PAF-induced, GFP fluorescence overnight. inhibition, % at 5 µM. hit rate 0.86% among 360,000;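 active = at least 50% inhibition at 5 µM, scaled per plate between neutral and stimulator controls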;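 note: PAF is a Pseudomonas aeruginosa culture filtrate used as stimulus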
Peg3 promoter = Peg3 promoter activity inhibition; inhibition, % at 20 µM; HeLa PEG-Prom luciferase reporter, luminescence, overnight; hit rate 1.7% among 360,000;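 active = inhibition of at least 50% at 20 µM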
KKLEB cytotox = reduces viability of KKLEB cystic fibrosis airway cells. KKLEB CF airway cells viability, ATPlite luminescence, overnight; stronger effect = lower value; cells stimulated with P. aeruginosa culture filtrate. activity change (cytotoxicity), % at 5 µM. hit rate 0.36% among 360,000. AID 602141;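 active = corrected activity change at or below -50% at 5 µM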
HIF-2a block = blocks HIF-2a reporter activity | 786-0 RCC cells HIF-2a reporter, luciferase luminescence, overnight | inhibition, % at 18.8 µM | hit rate 0.72% among 360,000 | AID 624352;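 active = inhibition of the luminescence signal of 40% or more relative to plate controls, in a single-dose primary screen at 18.75 µM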
Numbers stand for hits; . = inactive; ? = inconclusive; / = no result shown; ! = not confirmed by another sample. Most compounds without a hit are left out; they make up all but 3.1% or so of the library.

SMILES	MITF TRPM1 inh	ABHD5-PLIN5 inh	CF NFkB inh	Peg3 promoter	KKLEB cytotox	HIF-2a block
CCCOc1cccc(-c2cc(C(=O)N/N=C/c3ccccn3)c3ccccc3n2)c1	90.3	.	.	.	.	.
C/C(=N\NC(=O)c1ccc(NS(=O)(=O)c2cccs2)cc1)c1cccs1	.	.	.	.	.	.
CCC(C)(C)C1CCC2(CC1)NC(=O)N(CC(=O)N1CCN(c3ccccc3OC)CC1)C2=O (centres undefined)	/	.	.	.	.	.
O=C1C(=O)c2ccccc2C(O)=C1CCCCl	78.0	.	79.0	.	.	.
CC1(C)CC(=O)C2=C(C1)N=C1c3ccccc3C(=O)C1C2c1ccc(Cl)cc1 (centres undefined)	.	22	.	58	.	47
N/C(Cc1ccc(Cl)cc1)=N\OC(=O)c1ccccc1	.	.	.	.	.	.
O=C(NCC1CCN(Cc2ccc(Cl)cc2)CC1)C1CCCN(c2ncnc3c2nc2n3CCCCC2)C1 (centres undefined)	.	.	.	51	.	.
O=C(CN1CCN(Cc2ccccc2)CC1)Nc1ccc([N+](=O)[O-])cc1C(=O)Nc1ccccc1F	.	.	.	62	.	.
O=C(O)c1sccc1S(=O)(=O)N1CCOCC1	.	.	.	.	.	.
COc1cc(N)c(C(=O)c2nccc3cc(OC)c(OC)cc23)cc1OC	.	.	.	.	.	.
CCCn1c(=O)n(C)c(=O)c2c(SCC(=O)NC34CC5CC(CC(C5)C3)C4)nc(CC(C)C)nc21	67.6	.	.	.	.	.
O=[N+]([O-])c1cccc2c(N3CCCC3)ccnc12	81	.	.	.	.	.
CC(=O)Nc1ccc(C2=NNC(=Nc3cccc(S(=O)(=O)N(C)C)c3)SC2)cc1	.	58.2	.	.	.	.
CC(NC(=O)C1CCN(CCOc2ccc(Cl)cc2)CC1)c1cccc2ccccc12 (centres undefined)	/	.	.	69	.	.
COc1ccc(-c2cc3c(nn2)-c2ccccc2C3=O)cc1	72.4	.	.	80.5	-50.1	.
Oc1[nH]c2ccccc2c1N=NC(=S)N1CCOCC1	92	.	.	53	.	.
CC(=O)c1c(C)[nH]c(C(=O)COC(=O)Cc2ccccc2F)c1C	/	.	.	.	.	.
CC(=O)OCC(=O)C1(O)CCC2C3CC(F)C4=CC(=O)CCC4(C)C3C(O)CC21C (centres undefined)	.	.	76	.	.	.
COc1ccc(CNC(=O)COC(=O)CCN2C(=O)C3CC=CCC3C2=O)cc1OC (centres undefined)	.	.	.	.	.	.
O=C(NCCO)c1cc2c([nH]c3ccccc32)c(-c2ccccc2)n1	.	.	.	.	.	.
C=CCOC(=O)N1CCC2CC1c1c(-c3ccc(C(F)(F)F)cc3)cccc12 (centres undefined)	/	.	.	.	.	.
COc1ccc(Cl)cc1C(=O)Nc1nc2ccccc2[nH]1	.	.	.	.	-51.7	.
CCN(C(=O)COC(=O)/C=C/c1cccc(Br)c1)C1CCS(=O)(=O)C1 (centres undefined)	.	.	.	.	.	.
COC(=O)C[C@@H]1C[C@@H]2c3cc(NS(=O)(=O)c4ccc(F)cc4)ccc3O[C@@H]2[C@H](CO)O1	/	.	.	.	.	.
O=C(CSc1ncn[nH]1)NCCc1ccc(Cl)cc1	.	.	.	.	.	.
SMILES	MITF TRPM1 inh	ABHD5-PLIN5 inh	CF NFkB inh	Peg3 promoter	KKLEB cytotox	HIF-2a block
Cc1ccccc1C(OCCN(C)C)c1ccccc1 (centres undefined)	.	27!	.	.	.	.
C[C@H](NC(=O)[C@@H]1CSC2c3ccccc3C(=O)N21)C(=O)NCCc1ccc(F)cc1 (some centres undefined)	.	.	.	.	.	.
O=C1C(=O)c2c(ccc3ccccc23)-c2ccccc21	98	.	74	102	-84	.
Cc1ccc(/C=C2\SC(=S)N(CCCC(=O)Nc3cc(C)on3)C2=O)cc1	.	.	.	.	.	69
C[C@]12CCC(=O)C=C1CC[C@@H]1[C@@H]2[C@@H](O)C[C@@]2(C)[C@H]1CC[C@]2(O)C(=O)COC(=O)CCC(=O)O	.	.	75	.	.	.
Cc1ccc2c(c1)sc(=NC(=O)c1cccs1)n2C	.	.	.	.	-66	.
C=CC[C@H](CC(=O)N(CCO)Cc1ccccc1)C(=O)N[C@H](COC(=O)[C@@H](CC=C)Cc1ccc(F)cc1)Cc1c[nH]c2ccccc12	.	.	.	61.5	.	.
O=[N+]([O-])c1ccc(/C=N/n2cnc3ccccc32)s1	85.6	.	.	.	.	.
COc1ccc(NS(=O)(=O)c2cc(NC(=O)CNC(=O)c3cccc(OC)c3)ccc2C)cc1	68.7	.	.	.	.	.
COc1ccc(C(C(=O)NC2CCCC2)N(C(=O)c2snc(-c3ccc(F)cc3)c2N)c2ccccc2)cc1 (centres undefined)	.	.	.	.	.	.
C/C=C(\C)C(=O)OC1CC(C)(C)C[C@H]2C3=CC[C@@H]4[C@@]5(C)CCC(O[C@@H]6O[C@@H](C(=O)O)[C@@H](O)C(O[C@@H]7OC[C@H](O)[C@@H](O)[C@@H]7O[C@@H]7OC(CO)C(O)[C@@H](O)[C@@H]7O)C6O[C@@H]6OC(CO)C(O)C(O)C6O)[C@@](C)(CO)[C@@H]5CC[C@]4(C)[C@]3(C)CC(O)[C@@]12CO (some centres undefined)	.	.	.	60	.	.
Clc1ccc(Nc2ncnc3ccc(Br)cc23)cc1	.	.	73	.	.	.
O=C(Nc1ccccn1)c1ccc(C(=O)c2ccccc2)cc1	.	.	.	.	.	.
O=C(NCC1CCN(C(=O)c2c(F)c(F)c(F)c(F)c2F)CC1)c1c(F)c(F)c(F)c(F)c1F	.	.	.	.	.	.
Cc1ccccc1OCc1nnc(SCC(=O)NCc2ccco2)n1C	.	.	.	.	.	.
C[C@H]1CN([C@@H](C)CO)C(=O)c2cc(NS(=O)(=O)c3ccc(Cl)cc3)ccc2O[C@@H]1CN(C)CC1CCCCC1	.	.	.	.	.	.
CSc1cccc(CN2CCC(CO)(Cc3cccc(C(F)(F)F)c3)CC2)c1	.	.	.	52	.	.
Cc1ccc(-n2nc(-c3ccco3)cc2C(=O)O)cc1	.	.	.	.	.	.
CC(=O)c1c(C)oc2c1C(=O)c1ccccc1C2=O	79	.	86	.	.	.
CN(C)/C=C1\Oc2ccc3ccccc3c2C1=O	.	.	.	.	.	.
Cc1ccc(C)c(Nc2cc(C)nc3ccccc23)c1	.	.	.	.	.	.
CCN(Cc1ccccc1)C(=O)C1CCN(c2ncnc3c2nc2n3CCCCC2)CC1	.	.	.	.	.	.
CC(C)CCCCCCCCCCCCC(=O)NCC(=O)NC1C(C)OC(Nc2ncnc3nc[nH]c23)C(O)C1O (centres undefined)	69	.	83	100	.	79
Cc1cccc(NC(=O)CN2CCN(CC(=O)Nc3cccc(C)c3)CC2)c1	.	.	.	.	-55	.
CCOC(=O)CC[C@H](NC(=O)Cn1cc(C)c(=O)[nH]c1=O)C(=O)OCC	.	.	.	.	.	.
Cc1nc(-c2ccc(F)cc2)c(CC(=O)N2CCN(S(=O)(=O)c3cccc(F)c3)CC2)s1	.	.	.	.	.	.
CCOC(=O)C1Oc2ccccc2C(c2ccoc2)=C1C(=O)OC (centres undefined)	.	.	.	.	.	.
